Screening results from PubChem.
BoNT-A LC inh2: inhibitors of Botulinum neurotoxin A light chain protease | inhibition, % at 10 µM | AID 588499 | 360,000 compounds, 0.17% hits | multiplex microsphere protease substrate cleavage, flow cytometry; further: plate controls were buffer without enzyme for full effect and enzyme alone for no effect
Anthrax LF prot: blocks Bacillus anthracis lethal factor protease | AID 588501 | 360,000 compounds, 0.12% hits | multiplex microsphere protease cleavage assay, LF | inhibition, % at 10 µM; further: plate controls were buffer without enzyme for full effect and enzyme alone for no effect
Target sequence (P15917 whole entry, looked up): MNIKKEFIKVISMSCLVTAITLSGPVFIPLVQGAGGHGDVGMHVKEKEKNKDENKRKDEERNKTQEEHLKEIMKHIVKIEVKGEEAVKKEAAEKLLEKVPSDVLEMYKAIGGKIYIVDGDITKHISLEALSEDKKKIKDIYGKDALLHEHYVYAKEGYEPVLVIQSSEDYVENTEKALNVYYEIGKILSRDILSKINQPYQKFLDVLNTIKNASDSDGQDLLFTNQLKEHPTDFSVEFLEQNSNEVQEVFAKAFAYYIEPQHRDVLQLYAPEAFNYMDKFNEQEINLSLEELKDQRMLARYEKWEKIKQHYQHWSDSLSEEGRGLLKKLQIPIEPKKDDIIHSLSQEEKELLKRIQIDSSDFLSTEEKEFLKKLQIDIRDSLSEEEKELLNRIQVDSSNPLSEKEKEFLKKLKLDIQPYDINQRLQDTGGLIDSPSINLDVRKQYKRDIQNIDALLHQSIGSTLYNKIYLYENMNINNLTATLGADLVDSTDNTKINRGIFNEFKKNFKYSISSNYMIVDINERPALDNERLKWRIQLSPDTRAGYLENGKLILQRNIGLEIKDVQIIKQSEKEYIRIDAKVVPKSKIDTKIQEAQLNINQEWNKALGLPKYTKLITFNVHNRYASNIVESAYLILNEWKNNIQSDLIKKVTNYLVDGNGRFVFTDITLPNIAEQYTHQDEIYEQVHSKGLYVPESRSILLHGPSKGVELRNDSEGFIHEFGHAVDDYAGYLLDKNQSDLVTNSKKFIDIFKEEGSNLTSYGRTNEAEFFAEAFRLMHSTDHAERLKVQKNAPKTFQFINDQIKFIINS
BoNT F protease: blocks Botulinum neurotoxin F light chain protease; Multiplex microsphere protease cleavage assay, flow cytometry; inhibition, % at 10 µM; 360,000 compounds, 0.22% hits; AID 588497; in the data active means inhibition above about 35%, passing the limit was not always enough; inconclusive means no clear call, values can overlap the other calls; further: plate controls were buffer without enzyme for full effect and enzyme alone for no effect
Autofluor counter: flagged as autofluorescent in microsphere protease counterscreen; compound autofluorescence counterscreen, microsphere flow cytometry; stronger effect = higher value; fluorescence intensity (no concentration beside the values); 360,000 compounds, 3.1% hits; AID 624483; in the data active means fluorescence intensity above about 16000; inconclusive means no clear call, values can overlap the other calls
* marks the source's active call; other numbers are inactive results; ? = inconclusive. Shown are actives, neighbours in structure and some others; about 3.5% of the full set was active somewhere. Unless noted, no stated cut-off is given here; in the data, active means inhibition above about 30%; inconclusive means no clear call, values can overlap the other calls; inactive means below that.

SMILES | BoNT-A LC inh2 | Anthrax LF prot | BoNT F protease | Autofluor counter
CCOC(=O)c1sc(NC(=O)CSc2nc3c(cc2C#N)CCCCCC3)c(C#N)c1C | ? | -0.6 | -9.1 | 17520*
c1nc(NC2CCCCCC2)c2[nH]cnc2n1 | -1.9 | -7.9 | -4.8 | 6928
Cc1ccc(C(=O)Nc2ccccc2N2CCCC2)s1 | 3.1 | -6.2 | -17.8 | 4162
CCN(C(=O)COC(=O)C(c1ccccc1)c1ccccc1)c1c(N)n(Cc2ccccc2)c(=O)[nH]c1=O | -0.9 | -2.1 | -5.3 | 3569
COC(=O)COc1ccc(S(=O)(=O)N2CCCCCC2)cc1C | -3.5 | -10.8 | -16.4 | 3591
O=C1CCCN1CC(O)CS(=O)(=O)c1ccc(Cl)cc1 (configuration not stated) | 1.2 | 0.9 | 0.4 | 22765*
CN(C(=S)Nc1ccccc1F)C1(c2ccccc2Cl)CCCCC1=O (configuration not stated) | -1.4 | -5.2 | -4.1 | 20195*
C/C(Cl)=C\Cn1c(NCCc2ccccc2)nc2c1c(=O)n(C)c(=O)n2C | ? | -0.1 | 35.6* | 6537
CCn1c(C)nc2cc(C(=O)NNC(=O)c3ccc(C)cc3)ccc21 | -0.7 | -1.8 | -10.4 | 3950
O=C(Cn1nnc(-c2ccccc2)n1)NCc1ccco1 | -0.4 | 2.8 | 4.6 | 2728
C=CCOC(=O)COc1ccc2c(C)c(CC)c(=O)oc2c1 | -1.0 | -1.4 | -3.1 | 23645*
COc1ccc2c(c1OC)C(=O)OC2C/C(=N\NC(N)=O)c1ccccc1 (configuration not stated) | -0.7 | -4.1 | -3.0 | 4181
O=C(O)CCCC(=O)Nc1cccc([N+](=O)[O-])c1 | 0.1 | -6.9 | 1.0 | 7559
Cc1ccc(NC(=O)CC(O)(C(F)(F)F)C(F)(F)F)cc1 | ? | 0.6 | -3.3 | 22690*
O=C1CCCN1CN(C(=O)c1ccccc1)c1ccccc1 | -0.2 | 2.9 | -1.3 | 3388
c1ccc(Cn2cc(CN3CCCO3)c(-c3ccc4c(c3)OCO4)n2)cc1 | -1.1 | -6.8 | -1.6 | 4803
O=C(Nc1ccc(Oc2ccccc2)cc1)c1csc([C@@H]2O[C@H](CO)[C@H](O)[C@H](O)[C@H]2O)n1 | -0.5 | -3.8 | -0.2 | 3540
COc1ccc(CNC(=O)CCCCCn2c(SCC#N)nc3cc4c(cc3c2=O)OCO4)cc1 | ? | 1.5 | 0.5 | 19698*
CC1(C)CC[C@]2(CO)CC[C@]3(C)C(=CCC4[C@@]5(C)CC[C@H](O)[C@@](C)(CO)C5CC[C@]43C)[C@@H]2C1 (some centres not stated) | -0.1 | -0.3 | -0.7 | 3100
Cc1ccc(S(=O)(=O)Cc2ccc(C(=O)N3CCCC3)o2)cc1 | -0.6 | -5.8 | -10.0 | 6159
Oc1c(Cl)cc(Cl)cc1CNc1ccc(Br)cn1 | -1.1 | -7.4 | -29.6 | 3770
COc1cc(NC(=O)c2cnc(NCc3ccccc3)nc2C)cc(OC)c1OC | 0.2 | 0.1 | 11.9 | 3393
O=C(c1ccc(F)cc1)c1cc2ccccc2o1 | -0.9 | -1.6 | 1.1 | 24066*
CC12CCC(C(=O)NCc3ccc(Cl)cc3)(OC1=O)C2(C)C (configuration not stated) | -2.6 | 3.2 | -2.9 | 21504*
NS(=O)(=O)c1cccc(NC(=O)CN2CCc3ccccc32)c1 | -0.8 | -5.6 | -9.8 | 4906
SMILES | BoNT-A LC inh2 | Anthrax LF prot | BoNT F protease | Autofluor counter
Cc1cnc(NC(=O)CC2OC(=O)c3ccccc32)s1 (configuration not stated) | 2.3 | -3.5 | -0.6 | 5949
O=S(=O)(NC1CC1)c1ccc(Br)cc1N1CCC[C@H]1CO | -0.8 | 0.1 | -6.6 | 4005
NC(=O)CC(NC(=O)Cc1ccc(Br)cc1)c1ccc(N2CCc3ccccc3C2)c([N+](=O)[O-])c1 (configuration not stated) | -0.6 | -9.4 | -7.9 | 4053
Cc1c2c(nc3c(C(=O)NC4CCCC4)cnn13)CCCC2 | -1.7 | -5.0 | -4.1 | 16888*
Cc1cc(C)c(OCCCNC2CCCC2)c(Br)c1 | -1.6 | 5.6 | -8.8 | 3115
Cc1ccc(CNc2ncnc3c2cnn3-c2ccccc2)cc1 | -1.5 | 1.4 | -1.3 | 16965*
Cc1ccc2[nH]c3c(c2c1)CN(C(=O)CN1CCN(c2cccc(C)c2C)CC1)CC3 | 1.5 | 1.0 | 17.9 | 5361
Cc1nn(C)c(C)c1/C=C/C(=O)c1ccccc1 | -6.3 | -4.2 | -8.0 | 24377*
COC(=O)c1ccc(NC(=O)c2cc[n+](Cc3ccccc3)cc2)cc1 | 0.0 | 3.6 | -2.0 | 3260
COc1cccc(-c2c(NC(=O)c3ccco3)n(-c3ccc(C)cc3)nc(C)c2=O)c1 | -0.9 | -2.5 | -2.7 | 16965*
CN(Cc1ccccc1)C(=O)c1cccc(NC(=O)Cc2ccc(NC(=O)C3CCN(C(=O)C4CCCCC4)CC3)cc2)c1 | 0.2 | 4.1 | -3.3 | 3456
COc1cccc(OC)c1NC(=O)CN1CCN(C)CC1 | -2.4 | -10.5 | -8.3 | 4054
COC(=O)[C@]1(C)N[C@H](CN(C)C(=O)c2ccc(F)cc2)[C@@H]2C(=O)N(C)C(=O)[C@@H]21 | -0.4 | -1.2 | -6.2 | 2996
O=C(CN(Cc1ccco1)C(=O)c1cc(=O)[nH]c2ccccc12)Nc1ccccc1C(F)(F)F | 0.1 | -3.5 | -0.4 | 16502*
CN1CCN(c2nc(N(C)C)oc(=O)c2C#N)CC1 | -0.6 | -1.0 | 1.1 | 22716*
Cc1ccc(-c2nc(N/N=C/c3ccccc3[N+](=O)[O-])c3ccccc3n2)cc1 | -2.3 | 0.3 | 1.8 | 16971*
CCC(=O)NCc1c(Cl)cccc1-n1cccc1 | 5.6 | -10.6 | 9.7 | 19934*
COc1cccc(OC)c1C(=O)NC(C)C12CC3CC(CC(C3)C1)C2 (configuration not stated) | 1.0 | 3.5 | 35.0* | 3724
CSc1ccc(/C=N/n2c(C)cc(C)cc2=O)cc1 | ? | 0.1 | -4.6 | 23602*
CC(C)Cc1ccc(CN2CCCC(NC(=O)CSc3nncn3C)C2)cc1 (configuration not stated) | 0.8 | -1.4 | -3.1 | 6007
O=C(Cn1ccc2ccccc2c1=O)Nc1ccc2c(c1)OCO2 | -1.3 | -1.5 | -22.7 | 4965
COc1cccc(-c2cc(C(=O)Nc3cc(C)on3)no2)c1 | -0.1 | 0.3 | 1.6 | 22051*
Cc1ccc(O)c(NC(=O)CCC2CCCCC2)c1 | -0.3 | -7.4 | 2.6 | 3254
CCCNC(=O)Cn1c(=O)/c(=C\c2ccc(-c3cccc([N+](=O)[O-])c3)o2)s/c1=C\C(=O)C(C)(C)C | 32.6* | 15.5 | 12.2 | 2727
Cc1ccc(S(=O)c2ccc(C)cc2)cc1 | ? | -0.1 | -1.8 | 20056*
SMILES | BoNT-A LC inh2 | Anthrax LF prot | BoNT F protease | Autofluor counter
O=C(c1cc2ccccc2o1)N1CCN(S(=O)(=O)c2c(F)cccc2F)CC1 | -54.2 | -14.2 | -84.4 | 20189*
COc1ccc(-c2nc(C3CCCCC3)no2)cc1OC | 0.9 | 0.6 | 1.6 | 22056*
CCn1c(SCC(=O)N2CCCC(C)C2)nnc1-c1ccco1 (configuration not stated) | 2.0 | 2.1 | 9.5 | 5653
Cc1cc(C)n(-c2nc3ccccc3nc2N2CCC(C)CC2)n1 | ? | 13.9 | 5.1 | 22810*
CCOc1ccc(OCc2ccc(C(=O)N3N=C(C(F)F)CC3(O)C(F)F)o2)cc1 (configuration not stated) | -4.1 | -3.6 | -3.3 | 17666*
O=C(NC12CC3CC(CC(C3)C1)C2)c1cncc(Br)c1 | -1.4 | 8.3 | -5.4 | 3041
CC1(C2CC2)NC(=O)N(CC(=O)N2CCN(S(=O)(=O)c3ccc(F)c(F)c3)CC2)C1=O (configuration not stated) | -0.4 | -4.4 | -2.7 | 3968
Cc1cccc(COc2ccccc2C(=O)OCC(=O)N(C)c2c(N)n(Cc3ccccc3)c(=O)[nH]c2=O)c1 | 0.7 | -6.0 | -5.3 | 6009
Cc1c([N+](=O)[O-])cc(C(=O)Oc2ccc(Br)cc2C(=S)N2CCCCC2)cc1[N+](=O)[O-] | ? | -2.9 | 1.2 | 22033*
CC(=NCc1cccnc1)c1c(O)n(-c2ccccc2)c(=O)[nH]c1=O | -2.2 | -3.4 | -3.6 | 20066*
